Measured values as given in PubChem BioAssay (NCATS).
Values joined by “and” are separate entries in the source; they are usually repeats but may differ in a detail not shown here. Equal entries are not always repeated. Records with an inconclusive call do not appear. Where a call stands in place of a potency, no number is given. Values without a mark were called inactive. Active and inactive are the calls of the source. Unless noted, calls come from the whole dose curve; as a rule, active = well fitted curve in the direction sought with a large enough effect; inconclusive = small, poorly fitted or top-dose-only effect, or another doubt; inactive = no such curve, though single readings can be large; an effect the other way counts as inactive or inconclusive.

Key:
[1] = Counterscreen qHTS for small molecule stabilizers of the endoplasmic reticulum resident proteome: GLuc-NoTag assay (AID 1508627); note: potency is the fitted concentration of half-maximal effect
Procedure, shortened: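 Counterscreen line: SH-SY5Y-GLuc-NoTag. Seed, 5 h; compound, 19 h; thapsigargin 100 nM, 4 h; 37C/5% CO2. Readout: secreted GLuc luminescence, coelenterazine 0.07x final, no lysis.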

[2] = Confirmatory qHTS for small molecule stabilizers of the endoplasmic reticulum resident proteome: Secreted ER Calcium Modulated Protein (SERCaMP) assay (AID 1508628); note: nearly all actives have a fitted effect of over 40% in size; note: potency is the fitted concentration of half-maximal effect
Procedure, shortened: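 GLuc-SERCaMP-expressing SH-SY5Y cells, pretreated 16 h with compound, are challenged with thapsigargin to empty ER calcium stores; after 4 h, coelenterazine is added directly to the medium and luminescence is imaged.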

[3] = Cell Viability qHTS for small molecule stabilizers of the endoplasmic reticulum resident proteome (AID 1508629); conditions: cell viability counter-screen, 100 nM thapsigargin for final 4 h;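 note: compound exposure about 46 h in total before the viability read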; note: potency is the fitted concentration of half-maximal effect;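 for max response: human SH-SY5Y neuroblastoma cells carrying the GLuc-SERCaMP reporter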
[4] = target: Cytochrome P450 2D6 (Homo sapiens) (UniProt P10635); test: Cytochrome P450 family 2 subfamily D member 6 (CYP2D6) small molecule antagonists: luciferase biochemical (cell-free) qHTS assay (AID 1645840; active = well fitted curve in the direction sought with a large enough effect in the repeat runs; an effect the other way counts as inactive or inconclusive; note: nearly all actives have a fitted effect of over 55% in size; note: potency is the fitted concentration of half-maximal effect)
Cytochrome P450 2D6 (Homo sapiens), sequence (P10635 whole entry, looked up): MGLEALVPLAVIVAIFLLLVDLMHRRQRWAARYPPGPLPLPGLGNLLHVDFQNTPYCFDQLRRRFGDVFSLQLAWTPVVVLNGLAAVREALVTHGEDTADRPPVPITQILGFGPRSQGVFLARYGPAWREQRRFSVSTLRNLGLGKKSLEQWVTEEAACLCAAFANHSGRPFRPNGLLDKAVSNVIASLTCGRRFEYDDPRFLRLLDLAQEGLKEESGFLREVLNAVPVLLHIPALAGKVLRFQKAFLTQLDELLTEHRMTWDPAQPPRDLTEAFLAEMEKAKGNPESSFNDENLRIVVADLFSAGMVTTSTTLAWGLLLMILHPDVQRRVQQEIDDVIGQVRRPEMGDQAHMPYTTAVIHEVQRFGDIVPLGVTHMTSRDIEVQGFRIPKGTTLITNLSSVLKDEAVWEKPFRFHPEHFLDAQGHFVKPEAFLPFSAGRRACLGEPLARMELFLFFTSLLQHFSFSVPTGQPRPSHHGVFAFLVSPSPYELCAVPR
Procedure, shortened: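 P450-Glo CYP2D6 system: proluciferin substrate converted by enzyme to luciferin, read by luminescence proportional to activity. Enzyme-substrate mix with compound 10 min at room temperature, then NADPH regeneration 1 h before detection reagent.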

[5] = target: Cytochrome P450 2C9 (Homo sapiens) (UniProt P11712); test: Cytochrome P450 family 2 subfamily C member 9 (CYP2C9) small molecule antagonists: luciferase biochemical (cell-free) qHTS assay (AID 1645842; active = well fitted curve in the direction sought with a large enough effect in the repeat runs; an effect the other way counts as inactive or inconclusive; note: nearly all actives have a fitted effect of over 55% in size; note: potency is the fitted concentration of half-maximal effect)
Cytochrome P450 2C9 (Homo sapiens), sequence (P11712 whole entry, looked up): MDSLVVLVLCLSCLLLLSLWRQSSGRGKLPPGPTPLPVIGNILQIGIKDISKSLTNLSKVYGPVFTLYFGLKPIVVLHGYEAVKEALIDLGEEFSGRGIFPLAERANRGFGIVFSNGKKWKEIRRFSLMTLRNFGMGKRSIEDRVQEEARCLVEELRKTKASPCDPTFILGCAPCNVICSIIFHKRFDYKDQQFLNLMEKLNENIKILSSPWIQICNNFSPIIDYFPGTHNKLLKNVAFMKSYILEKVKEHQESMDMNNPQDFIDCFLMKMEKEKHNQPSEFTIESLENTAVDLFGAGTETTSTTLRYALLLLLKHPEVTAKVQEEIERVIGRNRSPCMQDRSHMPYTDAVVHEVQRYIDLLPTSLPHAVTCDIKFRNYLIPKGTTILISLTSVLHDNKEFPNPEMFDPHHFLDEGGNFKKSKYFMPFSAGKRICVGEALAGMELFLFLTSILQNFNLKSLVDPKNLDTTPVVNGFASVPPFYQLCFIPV
Procedure, shortened: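 P450-Glo CYP2C9 system: proluciferin substrate with enzyme in mix containing 0.4% BSA, 10 min at room temperature, then NADPH regeneration solution added and incubated 1 h at 37C. Detection reagent stopped reaction; luminescence read after 20 min as RLU.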

[6] = Primary qHTS for small molecule stabilizers of the endoplasmic reticulum resident proteome: Secreted ER Calcium Modulated Protein (SERCaMP) assay (AID 1508630); note: potency is the fitted concentration of half-maximal effect
Procedure, shortened: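 The SH-SY5Y reporter protocol was run at 3 concentrations up to 38.3 uM (primary) or 11 concentrations (follow-up): 16 h compound, 100 nM thapsigargin for 4 h, then extracellular luciferase luminescence.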

Papain (Carica papaya) = Papain (Carica papaya) (UniProt P00784); test: Primary qHTS assay for inhibitors of the protease papain (AID 1645873);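 note: papain turnover of Z-FR-AMC read as the AMC fluorescence gain over 10 min; series mostly up to about 50 µM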
Papain (Carica papaya), sequence (P00784 whole entry, looked up): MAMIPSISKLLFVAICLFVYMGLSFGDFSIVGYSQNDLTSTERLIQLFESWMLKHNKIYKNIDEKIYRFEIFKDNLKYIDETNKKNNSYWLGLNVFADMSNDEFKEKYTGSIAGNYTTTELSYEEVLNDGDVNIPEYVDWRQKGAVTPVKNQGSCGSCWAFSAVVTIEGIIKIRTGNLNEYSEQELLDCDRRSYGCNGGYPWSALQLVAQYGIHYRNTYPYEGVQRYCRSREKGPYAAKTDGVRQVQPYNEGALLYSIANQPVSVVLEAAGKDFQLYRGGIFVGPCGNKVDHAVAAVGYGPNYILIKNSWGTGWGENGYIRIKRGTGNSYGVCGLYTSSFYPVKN

[7] = A High-Content qHTS Against Drug Library for the Identification of Small Molecules that Inhibit DYT1 Early Onset Primary Dystonia-Associated Cell Pathology (AID 1645839; calls by dose curve; note: potency is the fitted concentration of half-maximal effect)
Procedure, shortened: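 Cells were seeded and left for 24 h, then dosed with compound alongside tetracycline induction of mutant EGFP-TorsinA. They were incubated for 48 h, fixed in 4% paraformaldehyde, permeabilized and imaged for mislocalization (%pathology) and cell count.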

[8] = target: Cytochrome P450 3A4 (Homo sapiens) (UniProt P08684); test: Cytochrome P450 family 3 subfamily A member 4 (CYP3A4) small molecule antagonists: luciferase qHTS assay (AID 1645841; active = well fitted curve in the direction sought with a large enough effect in the repeat runs; an effect the other way counts as inactive or inconclusive; note: nearly all actives have a fitted effect of over 45% in size; note: potency is the fitted concentration of half-maximal effect)
Cytochrome P450 3A4 (Homo sapiens), sequence (P08684 whole entry, looked up): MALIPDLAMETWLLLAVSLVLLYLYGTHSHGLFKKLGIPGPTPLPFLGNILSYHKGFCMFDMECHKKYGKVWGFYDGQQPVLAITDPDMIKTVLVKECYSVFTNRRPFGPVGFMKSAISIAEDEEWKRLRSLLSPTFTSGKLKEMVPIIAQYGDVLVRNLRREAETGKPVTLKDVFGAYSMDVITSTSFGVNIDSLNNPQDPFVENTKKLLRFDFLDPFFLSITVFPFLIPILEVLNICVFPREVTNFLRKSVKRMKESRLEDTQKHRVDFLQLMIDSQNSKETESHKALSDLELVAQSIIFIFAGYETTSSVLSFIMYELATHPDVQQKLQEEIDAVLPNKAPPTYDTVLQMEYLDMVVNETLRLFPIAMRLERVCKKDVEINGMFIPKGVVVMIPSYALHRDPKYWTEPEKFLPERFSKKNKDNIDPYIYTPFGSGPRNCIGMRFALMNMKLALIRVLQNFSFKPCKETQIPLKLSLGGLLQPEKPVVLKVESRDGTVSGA
Procedure, shortened: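 P450-Glo CYP3A4 enzyme with proluciferin substrate preincubated 10 min with compound at room temperature, then NADPH regeneration 1 h. Luciferin detection reagent added for 20 min; luminescence recorded. Ketoconazole positive control.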

SMILES: CC(C)C[C@@H]1[C@H](c2ccccc2)OC(=O)N1CCCN1CCCCCC1
- Potency [1]: inactive
- Potency [2]: 31.6 µM (active)
- max response [3]: -0.48%
- Potency [4]: 0.776 µM (active)
- Potency [5]: inactive

SMILES: O=C1NC(c2cccc([N+](=O)[O-])c2)=CCN1c1ccccc1O
- Potency [1]: inactive
- Potency [2]: 3.16 µM (active)
- max response [3]: 23.5% and 15.8%
- Potency [6]: inactive
- outcome (Papain (Carica papaya)): inactive

SMILES: CC(C)OC(=O)c1cc2c(OCC(O)CNC(C)(C)C)cccc2[nH]1 (centres undefined)
- Potency [1]: inactive
- max response [3]: -12.8%
- Potency [7]: inactive
- Potency [4]: 11 µM (active)
- Potency [5]: inactive

SMILES: C[C@H]1C[C@H](O)c2ccsc2S1(=O)=O
- Potency [1]: inactive
- Potency [2]: inactive
- Potency [4]: inactive
- Potency [5]: inactive

SMILES: Fc1ccc(C(c2ccc(F)cc2)N2CCNCC2)cc1
- Potency [1]: inactive
- Potency [2]: inactive
- Potency [7]: inactive
- Potency [4]: 7.76 µM (active)
- Potency [5]: inactive

SMILES: O=[N+]([O-])c1ccc(O)c2ncccc12
- Potency [3]: 7.94 µM (active)
- Potency [6]: 1 µM (active)
- Potency [4]: inactive
- Potency [5]: inactive

SMILES: CC(C)N(CCC(=O)c1ccc2ccccc2c1)Cc1ccccc1
- Potency [6]: inactive

SMILES: CC(CC1c2ccccc2CCc2ccccc21)CN(C)C (centres undefined)
- Potency [1]: inactive
- Potency [4]: 0.246 µM (active)
- Potency [5]: inactive

SMILES: Cc1onc(-c2ccccc2)c1C(=O)Cl
- Potency [1]: inactive
- Potency [2]: inactive
- Potency [7]: inactive
- Potency [4]: inactive
- Potency [5]: inactive

SMILES: COc1cccc2c1[C@@H]1CN(CCCCn3c(=O)[nH]c4c(sc5ncc(-c6ccccc6)nc54)c3=O)C[C@@H]1CO2
- Potency [2]: inactive
- outcome (Papain (Carica papaya)): inactive

SMILES: CCOC(=O)N1CCC(Nc2ccc(Cl)cc2N)CC1
- max response [3]: -17.4%
- Potency [4]: 7.76 µM (active)
- Potency [5]: 8.71 µM (active)

SMILES: CN1CCCN(C(c2ccccc2)c2ccc(Cl)cc2)CC1 (centres undefined)
- Potency [2]: inactive
- Potency [3]: 25.1 µM (active)
- Potency [4]: 0.0776 µM (active)
- Potency [5]: inactive

SMILES: COC(=O)c1c(Cl)c(Cl)c(C(=O)OC)c(Cl)c1Cl
- Potency [1]: inactive
- Potency [2]: inactive
- max response [3]: 10.1%
- Potency [7]: inactive
- Potency [4]: inactive
- Potency [5]: inactive

SMILES: Cc1nc2n(c(=O)c1CCN1CCC(C(=O)c3ccc(F)cc3)CC1)CCS2
- Potency [1]: inactive
- Potency [2]: inactive
- max response [3]: -14.5%
- Potency [7]: inactive
- Potency [4]: 0.275 µM (active)
- Potency [5]: inactive

SMILES: CN1CCC(Nc2ncc3ncnc(Nc4ccc(F)c(Cl)c4)c3n2)CC1
- Potency [1]: inactive
- Potency [2]: inactive
- Potency [4]: 15.5 µM (active)
- Potency [5]: inactive

SMILES: CN1CCC(=C2c3ccccc3CCc3cccnc32)CC1
- max response [3]: 12.6%
- Potency [7]: inactive

SMILES: CC(C(O)c1ccccc1)N(C)CCOC(c1ccccc1)c1ccccc1 (centres undefined)
- Potency [2]: 31.6 µM (active)
- max response [3]: -4.6%
- Potency [4]: 0.0309 µM (active)
- Potency [5]: 13.8 µM (active)

SMILES: CN1CCC(N(Cc2cccs2)c2ccccc2)CC1
- Potency [1]: inactive
- Potency [2]: 31.6 µM (active)
- Potency [4]: 0.49 µM (active)
- Potency [5]: inactive

SMILES: O=C(NO)c1ccccc1
- Potency [1]: inactive
- Potency [2]: inactive
- max response [3]: 2.69%
- Potency [7]: inactive
- Potency [4]: inactive
- Potency [5]: inactive

SMILES: CCOc1ncc(F)c(=O)[nH]1
- Potency [1]: inactive
- Potency [2]: inactive
- Potency [4]: inactive
- Potency [5]: inactive

SMILES: O=C1CC(c2ccc(Cl)cc2)CC(=O)N1
- Potency [1]: inactive
- Potency [2]: inactive
- max response [3]: 1.98%
- Potency [7]: inactive
- Potency [4]: inactive
- Potency [5]: inactive

SMILES: CC(C)(C)c1ccc(O)c(O)c1
- Potency [1]: inactive
- Potency [7]: 31.6 µM (active)

SMILES: Cc1cc2nc3ccc(=[N+](C)C)cc-3sc2cc1N
- Potency [1]: 35.5 µM (active)
- Potency [3]: 7.94 µM (active)
- Potency [4]: 0.431 µM (active)
- Potency [5]: 1.08 µM (active)

SMILES: CCC(=O)O[C@H]1[C@H](O[C@@H]2[C@@H](C)[C@H](O[C@H]3C[C@@](C)(OC)[C@@H](O)[C@H](C)O3)[C@@H](C)C(=O)O[C@H](CC)[C@@](C)(O)[C@H](O)[C@@H](C)C(=O)[C@H](C)C[C@@]2(C)O)O[C@H](C)C[C@@H]1N(C)C
- Potency [1]: inactive
- Potency [2]: 20 µM (active)
- max response [3]: 17.4%
- Potency [7]: inactive
- Potency [4]: inactive
- Potency [8]: 18.2 µM (active)
- Potency [5]: inactive

SMILES: C[C@H](N)C(=O)N[C@@H](C)C(=O)NC1[C@H]2CN(c3nc4c(cc3F)c(=O)c(C(=O)O)cn4-c3ccc(F)cc3F)C[C@@H]12 (some centres undefined)
- Potency [1]: inactive
- max response [3]: -5.88%
- Potency [7]: inactive
- Potency [4]: inactive
- Potency [8]: inactive
- Potency [5]: inactive

SMILES: N[C@@H](Cc1cc(I)c(O)c(I)c1)C(=O)O
- Potency [1]: inactive
- Potency [2]: inactive
- max response [3]: 10.7%
- Potency [6]: inactive
- Potency [5]: 15.5 µM (active)

SMILES: CN(C)CCOC(c1ccccc1)c1ccc(Br)cc1 (centres undefined)
- Potency [1]: inactive
- Potency [4]: 0.275 µM (active)
- Potency [5]: inactive

SMILES: Clc1ccc2c(c1)N=C(N1CCNCC1)c1ccccc1N2
- Potency [1]: inactive
- Potency [2]: 14.1 µM (active) and 10 µM (active)
- outcome (Papain (Carica papaya)): inactive

SMILES: Nc1cccc2c(N)cccc12
- Potency [2]: inactive
- Potency [4]: 2.99 µM (active)
- Potency [5]: 18.9 µM (active)

SMILES: O=C(O)Cn1cnnn1
- Potency [1]: inactive
- Potency [2]: inactive
- Potency [4]: inactive
- Potency [5]: inactive

SMILES: CCCC(=O)Nc1ccc(O)c(C(C)=O)c1
- Potency [2]: inactive
- max response [3]: 11.5%
- Potency [7]: inactive
- Potency [4]: inactive
- Potency [5]: inactive

SMILES: CCOC(=O)c1ccc(O)c(O)c1
- Potency [1]: inactive
- max response [3]: 4.88%
- Potency [4]: inactive
- Potency [5]: inactive
